Shown are actives, neighbours in structure and some others; about 1.5% of the full set was active somewhere.
FID counter – displaces DNA intercalator in HCV helicase counter-screen | DNA fluorescent intercalator displacement, fluorescence | inhibition, % at 7.9 µM | 290,000 tested, 0.17% active; in the data active means inhibition above about 37%;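 further: 0% = vehicle and 100% = reference compound; higher means more ethidium bromide displaced from hairpin DNA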
RAD52 inh – RAD52 (human) annealing inhibition | P43351 | recombinant RAD52 DNA annealing, FRET fluorescence | inhibition, % at 18.7 µM | 360,000 tested, 0.46% active | AID 651710;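 active means every replicate showing at least 50% inhibition; inconclusive means mean inhibition at least 50% but not in every replicate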
Target sequence (P43351 whole entry, looked up): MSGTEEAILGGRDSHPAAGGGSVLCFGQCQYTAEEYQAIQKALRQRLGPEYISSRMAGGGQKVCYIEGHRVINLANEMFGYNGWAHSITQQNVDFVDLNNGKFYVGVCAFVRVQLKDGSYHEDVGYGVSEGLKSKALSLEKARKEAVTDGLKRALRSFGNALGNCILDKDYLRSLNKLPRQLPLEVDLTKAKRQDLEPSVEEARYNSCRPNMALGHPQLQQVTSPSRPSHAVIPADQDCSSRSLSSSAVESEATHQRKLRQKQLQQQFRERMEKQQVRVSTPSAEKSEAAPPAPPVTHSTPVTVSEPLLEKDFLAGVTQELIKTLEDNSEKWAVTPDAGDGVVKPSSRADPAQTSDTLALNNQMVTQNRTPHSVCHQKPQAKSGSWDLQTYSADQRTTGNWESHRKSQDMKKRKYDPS
NRP1-CendR mod – alters CendR peptide binding to human NRP-1 | O14786 | AID 602438 | inhibition, % at 25 µM | 360,000 tested, 0.85% active | FAM-RPARPAR peptide binding to NRP-1, fluorescence polarization;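 active means inhibition or corrected inhibition above about 18%, plus a signal ratio from 0.5 to 1.5, limit read from the data, passing the limit was not always enough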
Glyco luc inh – N-linked glycosylation inhibition; D54 ERlucT glycosylation luciferase reporter, 24 h; percent of 100 nM tunicamycin response; reporter increase, % at 12.5 µM; 360,000 tested, 0.23% active;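 active means mean luciferase reporter signal, scaled so untreated is 0 and the glycosylation-blocking control 100, at or above a set limit in every replicate; inconclusive means mean reaches the limit but not every replicate does; inactive means mean below the limit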;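 further: luciferase carries N-glycosylation sites so blocking glycosylation raises the light; 0% = median of neutral control wells and 100% = median of 100 nM tunicamycin wells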
RAD54 inh – blocks human RAD54 Holliday junction branch migration; inhibition, % at 10.4 µM; Q92698; FAM/BHQ fluorescence; 360,000 tested, 0.14% active;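 active means mean normalized replicate activity at least 40 and at least half of replicates scoring 40 or more; inconclusive means only one of the two criteria met; inactive means mean below 40 and under half of replicates reaching 40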;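 further: 0% = median of neutral control wells and 100% = median of positive control wells; inhibitors cause a drop in the FAM fluorescence signal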
miR-122 sensor – blocks miR-122 activity in Huh7 sensor cells; Huh7 miR-122 Renilla luciferase sensor, 48 h; neutral wells = 0, positive control = 100; activation (reporter increase), % at 12.5 µM; 340,000 tested, 0.3% active;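 active means mean replicate activation score at least 90 and every replicate individually at or above 90; inconclusive means only one of the two criteria met; inactive means neither criterion met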;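 further: higher luciferase means less miR-122 activity so hits act as miR-122 inhibitors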
Active calls of the source: *; ? = inconclusive; nt = not tested or not shown; ! = a repeat was not active; [ ] = dose if it differs, or a comment.

SMILES	FID counter	RAD52 inh	NRP1-CendR mod	Glyco luc inh	RAD54 inh	miR-122 sensor
COc1ccc(NC(=O)CN(C)CC(=O)Nc2cccc(F)c2)cc1Cl	-13	-2	28*	4	nt	nt
N#Cc1nc(-c2ccco2)oc1NCc1cccnc1	-5	-3	-5	2	nt	nt
COc1ccc(C(=O)Nn2cnnc2)cc1	3	nt	10	-1	-12	-4
Clc1ccc(C2=Nn3c(nnc3-c3cc(-c4ccccc4)n[nH]3)SC2)cc1	-3	nt	7	?	8	-3
O=C(COC(=O)Cc1ccc(Br)cc1)NCc1cccs1	nt	-17	12	1	nt	nt
CNC(=O)NC(=O)C(C)OC(=O)c1c(C)noc1C (configuration not stated)	5	nt	43*	1	nt	0
Cc1ccc(N2C(=O)NC(NS(=O)(=O)c3ccccc3)(C(F)(F)F)C2=O)cc1 (configuration not stated)	-3	-15	26*	2	7	nt
Cc1cc(S(=O)(=O)N(Cc2ccccc2F)C2CC2)ccc1-n1cnnn1	-22	-7	10	-1	-4	143*
COc1ccc2c3c([nH]c2c1)[C@@H](CO)N(C(=O)c1ccncc1)CC31CCN(C(=O)C2CCC2)CC1	nt	-26	nt	nt	nt	nt
CC(=O)N1CCN(S(=O)(=O)c2cccc(C(=O)NNC(=O)Cn3nc(C)cc3C)c2)CC1	nt	-5	0	3	18	-6
COc1cc(C2c3[nH]c4ccccc4c3CC3COC(=O)N32)cc(OC)c1O (configuration not stated)	nt	-5	-4	36*	nt	12
CNC[C@@H]1Oc2ccc(NS(=O)(=O)c3ccc(OC)cc3)cc2C(=O)N([C@@H](C)CO)C[C@@H]1C	nt	-4	nt	nt	-2	-2[16.7 µM]
O=C(NCCCN1CCOCC1)c1ccc2c(c1)N(Cc1ccccc1)C(=O)c1ccccc1S2	12	-20	7	0	-1	-9
Cc1ccccc1-c1ccc(C2[C@@H]3CN(C(=O)Nc4cccc(F)c4)C[C@H]2N3)cc1 (some centres not stated)	nt	72*!	nt	nt	nt	nt
O=C1C(Cl)=C(N2CCC(C(=O)O)CC2)C(=O)c2ccccc21	-8	nt	35*	6	nt	-4
CC(N=C1NS(=O)(=O)c2ccccc21)C(=O)NCCCc1ccccc1 (configuration not stated)	-2	-17	-14	2	0	1
O=C(Nc1ccc2c(c1)OCO2)c1c[nH]c(=O)n(-c2ccc(F)cc2)c1=O	-16	-5	20*	4	5	0
COc1cccc(-c2ccc([C@@H]3[C@H]4CN(CC5CCOCC5)CCCCN4[C@H]3CO)cc2)c1	nt	42	nt	nt	1	9[16.7 µM]
CN(C)C(=O)[C@H]1[C@H](CO)[C@H]2Cn3c(cccc3=O)[C@H]2N1C(=O)NC1CCCC1	nt	-1	nt	nt	nt	nt
CO[C@@H]1CC[C@@H]2CCOc3ccc(C#N)cc3C(=O)N(C)CCCC(=O)N(C)C[C@H]1O2	nt	-11	nt	nt	4	nt
CCCNC(=O)N1CC2(CN(S(=O)(=O)CC)C2)c2c([nH]c3cc(OC)ccc23)[C@H]1CO	nt	12	nt	nt	nt	nt
COc1ccc(CN(C)C[C@H]2OCCCC[C@@H](C)Oc3ccc(NC(=O)Nc4c(C)noc4C)cc3C(=O)N([C@@H](C)CO)C[C@H]2C)cc1	nt	15	nt	nt	2	-6[16.7 µM]
O=C(Nc1ccc(Cl)c(Cl)c1)N[C@H]1CC[C@H](CCn2cc(C3CCCC3)nn2)O[C@@H]1CO	nt	-6	nt	nt	nt	nt
COc1ccc(S(=O)(=O)N2C[C@@H](O)COC[C@H]3O[C@H](CC(=O)NCc4ccc(Cl)c(Cl)c4)CC[C@@H]32)cc1	nt	-18	nt	nt	-2	3[16.7 µM]
CN1CCN(S(=O)(=O)c2ccc(NC(=O)c3cccs3)cc2)CC1	4	nt	22*	2	-4	7
SMILES	FID counter	RAD52 inh	NRP1-CendR mod	Glyco luc inh	RAD54 inh	miR-122 sensor
COC(=O)[C@H](CC(C)C)NS(=O)(=O)c1ccccc1	-5	8	23*	2	2	-2
O=C(Nc1ccc(Br)cc1)c1cccc(S(=O)(=O)Nc2cnc3ccccc3c2)c1	-7	nt	-2	-3	nt	nt
Cc1ccc(-c2nnn(CC(=O)N(c3cccc(F)c3)C(C(=O)NC(C)(C)C)c3ccco3)n2)o1 (configuration not stated)	-9	1	44*	0	-7	-3
CSc1nnc2c3ccccc3n(Cc3ccccc3)c2n1	-2	nt	-8	1	1	5
Cc1ccc(CNC(=O)CSc2n[nH]c(N)n2)cc1	5	nt	24*	2	4	-6
O=C(CSCc1ccccc1)Nc1ccc(S(=O)(=O)N2CCOCC2)cc1	-3	nt	27*	-2	nt	39
CCOC(=O)N1CCN(C(=O)C2CCN(C(=O)c3ccc([N+](=O)[O-])cc3)CC2)CC1	-15	-11	12	0	-2	-8
CCOc1ccc(NS(=O)(=O)c2ccc(C(=O)N(C)CC(=O)Nc3ccc(OC)cc3)cc2)cc1	nt	-1	0	-2	nt	nt
COc1ccc(-c2ccc3c(c2)O[C@@H](CN(C)CC2CC2)[C@@H](C)CN([C@@H](C)CO)S3(=O)=O)cc1	nt	nt	nt	nt	nt	-5[16.7 µM]
COc1ccccc1NC(=O)N1CCCCN2[C@H](CO)[C@H](c3ccc(-c4ccccc4)cc3)[C@H]2C1	nt	52*	nt	nt	-6	6[16.7 µM]
C[C@H](CO)N1C[C@H](C)[C@H](CN(C)C)Oc2c(NC(=O)c3ccncc3)cccc2C1=O	nt	0	nt	nt	0	8[16.7 µM]
CN(C)CCCN(C(=O)c1ccc(S(=O)(=O)N2CCCCC2)cc1)c1nc2cc3c(cc2s1)OCO3	38*	36	8	-13	14	-2
CCCCn1cnc2c(c(-c3ccccc3)c(-c3ccccc3)n2Cc2ccco2)c1=N	15	0	-9	8	5	-3
COc1ccc(OCC(=O)O/N=C(\N)Cc2ccc(Cl)cc2)cc1	-7	nt	5	3	6	-6
COc1c(S(=O)(=O)NCCCn2ccnc2)ccc(Cl)c1Cl	-1	-10	5	1	-6	125*
COc1ccc(OC)c(S(=O)(=O)N(C)CC(=O)N2CCN(c3cccc(Cl)c3)CC2)c1	-32	nt	19*	1	-6	-4
O=c1c2c(nc3n1CCCCC3)sc1c(O)c(Br)ccc12	5	0	2	-10	-1	-1
C[C@H]1CN([C@@H](C)CO)C(=O)c2cccc(NS(=O)(=O)c3cccs3)c2O[C@@H]1CN(C)Cc1ccc(C(F)(F)F)cc1	nt	17	nt	nt	-18	119*[16.7 µM]
Cc1ccc(S(=O)(=O)N(C)c2ccc(OCC(=O)Nc3nc4ccccc4s3)cc2)cc1	-7	-12	25*	-4	2	-5
